# Gli-Sufu block: antagonists of Gli-Sufu signaling | 0.74% of 340,000 active | Sufu-KO-LIGHT fibroblasts, Gli luciferase reporter luminescence | inhibition, % at 5 µM;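 active = inhibition above about 55%, limit read from the data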;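 note: 0% = DMSO-treated cells and 100% = wells with medium but no cells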
# GAA850 FXN act: activators of GAA850 frataxin (FXN) promoter; HEK293 lucGAA850 FXN promoter luciferase reporter, 24 h; percent of 10 µM SAHA response; activation, % at 6 µM; 0.56% of 360,000 active; AID 540364;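 active = activation above the average of all compounds screened plus 3 SD, cutoff fixed separately per campaign, cut at about 7.5% in these data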;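 note: 0% = DMSO wells and 100% = 10 µM SAHA wells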
# H9c2 protect: myocardial damage modulation in H9c2 cells. H9c2 cardiomyocytes, H2O2 injury protection, ATPLite, 2 h. protection from H2O2 cell death, % at 20 µM. AID 588492. 0.63% of 360,000 active;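 active = compounds giving at least 50% protection of heart cells from peroxide-induced death in the single-dose screen, raw or plate-pattern-corrected value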;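 note: 0% = DMSO wells with peroxide and 100% = DMSO wells without peroxide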
# SMARCA2 act: increases SMARCA2 function in MMTV reporter cells | activation, % at 9.1 µM | MG213 cells, MMTV-luciferase reporter, dexamethasone, overnight | 1% of 370,000 active; in the data active = activation above about 7.8%;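 note: 0% = vehicle wells and 100% = reference activator wells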
# GalR3 antag: human GalR3 antagonism. O60755. HEK293 GalR3-CNG cAMP membrane potential fluorescence; galR3 body fused to GalR1 C-terminus. inhibition, % at 3 µM. 0.44% of 360,000 active. AID 651719;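 active = inhibition above the screen-wide average plus 3 SD, cut at about 13% in these data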;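 note: forskolin and galanin both at EC90 stimulate the cells; cAMP rise reported by CNG channel membrane potential dye signal; 0% = forskolin plus galanin with DMSO and 100% = forskolin alone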
# Target sequence (O60755 1-299 limits assumed): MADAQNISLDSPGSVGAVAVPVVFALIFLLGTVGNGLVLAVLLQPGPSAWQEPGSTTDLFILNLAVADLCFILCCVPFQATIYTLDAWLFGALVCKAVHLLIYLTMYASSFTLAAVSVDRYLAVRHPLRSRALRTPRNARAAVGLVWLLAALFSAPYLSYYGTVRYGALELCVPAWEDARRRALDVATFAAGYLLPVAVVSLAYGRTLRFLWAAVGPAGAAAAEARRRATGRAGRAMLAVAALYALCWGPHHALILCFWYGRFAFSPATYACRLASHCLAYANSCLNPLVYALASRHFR
# NR2F2 inh: inhibitors of human COUP-TFII (NR2F2). P24468. HEK293T NGFI-A luciferase reporter, luminescence. inhibition, % at 8.6 µM. 0.7% of 370,000 active. AID 686940;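 active = inhibition above a per-plate cutoff, mean inhibition of test wells between control levels plus 3 SD, cut at about 38% in these data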;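 note: cells cotransfected with COUP-TFII expression vector driving the NGFI-A reporter; 0% = median of COUP-TF2 test wells and 100% = reporter-only cells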
# Target sequence (P24468 whole entry, looked up): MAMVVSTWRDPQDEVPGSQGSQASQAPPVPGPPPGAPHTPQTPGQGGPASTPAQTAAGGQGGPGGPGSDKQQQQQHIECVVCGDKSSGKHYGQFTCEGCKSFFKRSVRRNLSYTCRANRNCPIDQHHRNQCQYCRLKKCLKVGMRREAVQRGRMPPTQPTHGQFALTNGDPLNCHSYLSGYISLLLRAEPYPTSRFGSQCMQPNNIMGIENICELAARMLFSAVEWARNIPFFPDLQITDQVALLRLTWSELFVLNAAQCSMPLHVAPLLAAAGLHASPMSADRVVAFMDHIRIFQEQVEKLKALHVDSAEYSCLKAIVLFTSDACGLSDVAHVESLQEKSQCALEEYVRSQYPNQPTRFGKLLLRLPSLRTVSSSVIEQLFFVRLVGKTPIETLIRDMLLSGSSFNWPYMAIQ
# GAA30 counter: counter-screen for GAA850 frataxin promoter activators: GAA30 promoter activation; shares compounds with GAA850 FXN act; HEK293 lucGAA30 FXN promoter luciferase, 24 h; DMSO = 0%, 5 µM ipriflavone = 100%; activation, % at 6 µM; 66% of 1,900 active;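 active = mean activation above the mean of solvent-only control wells plus 3 SD, cut at about 22% in these data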;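 note: counterscreen of GAA850 promoter hits where activity marks nonselective or luminescence artifacts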
# FXN GAA850 conf: confirmation of GAA850 frataxin (FXN) promoter activators | shares compounds with GAA850 FXN act | HEK293 lucGAA850 FXN promoter luciferase reporter, 24 h; 100% = activation by SAHA | activation, % at 6 µM | 86% of 1,900 active;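 active = mean activation above a set limit taken from the primary screen, cut at about 8% in these data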;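 note: 0% = DMSO wells and 100% = 10 µM SAHA wells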
# * hit, by the source's call; . = not tested or not shown. In the library only some 3.4% were active in any assay of this set; here they are far more common.
SMILES,Gli-Sufu block,GAA850 FXN act,H9c2 protect,SMARCA2 act,GalR3 antag,NR2F2 inh,GAA30 counter,FXN GAA850 conf
CCOC(=O)c1c(NC(=O)COC(=O)c2ccc(Cl)nc2)sc(C(=O)N(C)C)c1C,4.5,1.6,11.5,2.2,-5.2,13.7,.,.
O=C(Nc1ncnc2sc3c(c12)CCCCC3)c1ccco1,-16.9,12.4*,20.3,4.7,-3.6,-5.3,6.8,4.0
CC[n+]1c(/C=C/c2ccc(OC(C)=O)c(OC)c2)ccc2ccccc21,-22.6,0.2,-3.9,7.4,-9.3,-49.7,.,.
O=S(=O)(c1ccccc1)N(Cc1ccccn1)Cc1ccccn1,23.7,0.0,15.7,-2.5,-2.7,5.3,.,.
CCCCOC(=O)Nc1ccc2c(C)cc(=O)oc2c1,-87.3,7.7*,1.7,6.2,-1.4,-40.0,119.9*,38.5*
COC(=O)[C@@]1(C(C)C)N=C(c2cc(OC)c(OC)c(OC)c2)[C@]2(O1)C(=O)N(Cc1cn(-c3ccccc3)nn1)c1cccc(Cl)c12,.,.,.,-2.9,.,-1.2,.,.
COc1ccc2sc(-c3ccc(SC)cc3)c(C#CC(C)(C)O)c2c1,11.3,7.8*,-7.6,0.8,-7.8,-14.0,37.3*,26.1*
Cc1ccc(S(=O)(=O)CCC(=O)Nc2cc(C)on2)cc1,.,1.5,-0.5,-3.8,-7.6,-6.9,.,.
CC1=CC(C)=Nc2ccccc2N1,1.8,7.9*,-2.3,6.3,-10.6,-47.6,79.0*,18.1*
COc1cc(/C=N/Nc2ccccn2)ccc1OCC(C)C,-54.9,7.8*,-5.7,6.6,-2.9,-21.8,87.0*,38.4*
CCCCC1(Cc2ccc([N+](=O)[O-])cc2)C(=O)N(c2ccccc2)N(c2ccccc2)C1=O,40.9,9.5*,-17.1,-4.4,-9.2,22.3,14.1,6.8
Cc1ccccc1OCC(=O)Nc1ccccc1-c1ccccc1NC(=O)COc1ccccc1C,9.2,15.2*,-5.1,-0.3,-3.4,5.6,15.3,11.4*
COCCOC(=O)c1c(C)oc2ccc(NS(=O)(=O)c3cccs3)cc12,0.1,8.6*,-0.8,-0.1,2.5,-7.5,18.6,5.6
OCC1OC(n2cnc3c(NC4CCCC4)ncnc32)C(O)C1O (stereo not drawn),8.9,12.0*,5.2,3.9,-1.5,-57.7,38.8*,20.2*
CCCCN(C=O)c1c(CC)nc2ccc(C(=O)N(C)Cc3ccccc3)cn12,.,-2.9,1.0,-3.7,-2.4,-5.3,.,.
CCOc1ccc(C2c3c(oc4ccccc4c3=O)C(=O)N2c2ccc(C)cn2)cc1OC (stereo not drawn),6.1,1.2,15.6,-1.9,3.0,5.1,.,.
Cc1ccc(C(=O)Nc2ccsc2C(=O)O)cc1,-58.5,3.8,-14.7,7.1,-8.2,-59.5,.,.
Cc1cc(-c2nnco2)c(C)n1-c1ccc(F)cc1,-16.4,7.7*,-0.5,2.5,-1.5,-4.3,53.0*,22.0*
CCC(=O)Nc1nc(-c2ccc3c(c2)CC(C)N3S(C)(=O)=O)cs1 (stereo not drawn),-26.7,1.8,12.5,0.0,-6.7,0.3,.,.
O=C(c1cc(COc2ccc(F)cc2Cl)on1)N1CCSCC1,-59.8,10.2*,-2.8,3.0,-2.6,-51.3,109.7*,43.9*
CCCCCc1ccc(-c2nnc(N)s2)cc1,-41.9,7.8*,-7.2,5.3,-2.7,-5.8,78.1*,21.1*
CC1CCN(CC(CS(=O)(=O)c2ccc([N+](=O)[O-])cc2)N2CCC(C)CC2)CC1 (stereo not drawn),-15.7,9.7*,-16.5,0.4,-5.7,17.6,61.2*,16.3*
C=CCn1c(SCC(=O)OC(C)C)nnc1-c1ccc(C)cc1,.,.,.,-2.2,.,-23.9,.,.
Cc1cccc(CSc2cccc3cccnc23)c1,8.4,24.6*,-4.0,4.8,-3.4,-6.6,-69.2,-13.2
CCCCn1c(SCc2ccc(Cl)cc2)nc2c1c(=O)[nH]c(=O)n2C,12.4,8.9*,-28.2,1.1,-0.7,-13.7,1.1,10.1*
SMILES,Gli-Sufu block,GAA850 FXN act,H9c2 protect,SMARCA2 act,GalR3 antag,NR2F2 inh,GAA30 counter,FXN GAA850 conf
CN(Cc1ccccc1)S(=O)(=O)c1cccc(C(=O)OCc2cccc(C(F)(F)F)c2)c1,.,.,.,0.9,.,13.6,.,.
COc1ccc(CCNC(=O)c2ccc(Br)cc2)cc1,-28.3,1.0,-2.7,0.6,-8.1,-1.5,.,.
Fc1ccccc1N=C1NN=C(c2ccccc2)CS1,-62.6,8.0*,-14.7,-7.2,-5.2,-45.3,123.7*,40.5*
CCOC(=O)C1(Cc2ccc(Cl)cc2)CCN(C(=O)c2ccoc2)CC1,4.8,2.0,-5.1,-3.8,-2.2,-0.9,.,.
COc1ccc(-c2cc(C(F)(F)F)n3nc(N)nc3n2)cc1,-4.7,2.5,0.4,.,.,.,.,.
O=C(NCc1ccc(OC(F)(F)F)cc1)C1CCC(=O)N(C2CC2)C1 (stereo not drawn),2.0,0.2,-5.6,-3.5,0.2,12.3,.,.
COc1ccc(S[C@]2(C(=O)N3CCN(c4ncccn4)CC3)CC(=O)N[C@@H]2c2ccc(OC)cc2)cc1,.,.,.,-2.2,.,5.0,.,.
CCc1ccc(OCc2ccc(C(=O)OC)o2)cc1,-67.7,7.6*,-4.8,1.8,0.0,-16.3,78.0*,27.7*
Nc1ccc2nc(-c3ccccc3)c(-c3ccccc3)nc2c1,-12.6,14.4*,-2.0,-0.7,3.0,-12.2,-4.5,11.3*
CC(=O)OC1CCC2(C)C(COc3ccc4ccc(=O)oc4c3)C(C)(O)CCC2C1(C)C (stereo not drawn),-1.7,12.5*,8.1,-0.8,0.1,5.8,-4.1,17.1*
O=C(Nc1cccc(Oc2ccccc2)c1)C1Cc2c(-c3ccc4c(c3)OCO4)ccnc2O1 (stereo not drawn),.,-1.7,-1.4,-4.0,-2.0,5.7,.,.
CCOC(=O)CNc1c(-c2ccc(OC)cc2)nc2ccc(Cl)cn12,-13.8,8.0*,13.0,1.2,-9.4,-72.0,91.6*,24.9*
COCc1cc(=O)[nH]c(SCCS(=O)(=O)c2ccc(Cl)cc2Cl)n1,0.9,4.0,-1.4,3.9,-0.4,-27.1,.,.
O=C(Nc1cc2c(cc1Cl)OCCCO2)c1ccccc1,11.8,8.8*,-14.8,6.0,-5.0,-23.6,107.0*,41.2*
O=C(O)c1ccc(/C=C/c2nc3sc4c(c3c(=O)[nH]2)CCC4)cc1,7.7,-0.4,40.1,-3.3,-4.2,-11.0,.,.
Cc1[nH]c2ccccc2c1/C=C/c1nc2ccccc2c(=O)[nH]1,-33.0,8.2*,-4.5,3.6,-4.6,-89.8,102.2*,38.1*
C/C(CC(=O)NCc1ccccc1Cl)=N/NC(=O)c1ccccn1,-10.5,8.2*,-5.1,5.0,-5.1,-57.2,49.6*,13.7*
COc1ccc(-c2ccc(C(=O)Nc3cccc(C(F)(F)F)c3)c3occc23)c(C)c1,.,-1.7,-20.3,-2.2,-1.8,11.8,.,.
CCOC(=O)c1c(CSC(=N)N)n(-c2ccccc2)c2cc(Br)c(OC(C)=O)cc12,4.1,10.1*,-25.9,-0.9,-10.5,-0.1,-6.6,32.8*
CN(C)Cc1ccccc1Sc1ccc(Br)cc1,-1.4,2.1,0.3,-6.0,-9.8,-8.2,.,.
